Test results taken from PubChem BioAssay AID1159580 (chemical genetic matrix, 2015).
“And” between values parts separate entries of the source, which are not always exact repeats. Identical values can stand only once. The campaign covered roughly 5,500 compounds. About 2,000 (36%) were called active. Not shown: some 18% with an inconclusive outcome. Rule as the data show it: active = normalized growth mostly below about 0.91 (no sharp cut-off); inconclusive = no clear call, values can overlap the other calls; inactive = mostly above about 0.92. The list shows a part of the results.

Assay: chemical genetic growth profiling, strain panel (AID 1159580);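 also: tested at 20 µM; growth read once vehicle control cultures reached saturation at 30 °C; 1 = growth at the plate median or of vehicle wells; lower values mean less growth of the strain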
Settings: S. cerevisiae deletion strains, growth OD

Measured: normalized growth

c1ccc(N=Nc2ccccc2)cc1
inactive: locus YAL021C, strain ccr4, stronger effect = lower value 1.02 | locus YAL026C, strain drs2, stronger effect = lower value 0.998 | locus YAL030W, strain snc1, stronger effect = lower value 0.985 | locus YBL061C, strain skt5, stronger effect = lower value 0.991 | locus YBR009C, strain hhf1, stronger effect = lower value 0.985 | locus YBR021W, strain FUR4, stronger effect = lower value 1.01 | locus YBR023C, strain chs3, stronger effect = lower value 0.99 | locus YBR171W, strain sec66, stronger effect = lower value 0.975 | locus YBR229C, strain ROT2, stronger effect = lower value 1 | locus YBR231C, strain swc5, stronger effect = lower value 0.984 | locus YBR279W, strain paf1, stronger effect = lower value 0.985 | locus YCL011C, strain gbp2, stronger effect = lower value 0.992 | locus YCL016C, strain dcc1, stronger effect = lower value 0.982 | locus YCL029C, strain bik1, stronger effect = lower value 1.03 | locus YCL061C, strain MRC1, stronger effect = lower value 0.993 | locus YCL069W, strain vba3, stronger effect = lower value 0.988 | locus YCR088W, strain abp1, stronger effect = lower value 0.991 | locus YDL005C, strain med2, stronger effect = lower value 0.977 | locus YDL035C, strain GPR1, stronger effect = lower value 0.981 | locus YDL040C, strain nat1, stronger effect = lower value 0.985 | locus YDL074C, strain BRE1, stronger effect = lower value 0.942 | locus YDL101C, strain DUN1, stronger effect = lower value 0.979 | locus YDL134C, strain PPH21, stronger effect = lower value 0.968 | locus YDL185W, strain tfp1, stronger effect = lower value 1.01 | locus YDL192W, strain arf1, stronger effect = lower value 1.03 | locus YDR001C, strain nth1, stronger effect = lower value 0.987 | locus YDR069C, strain doa4, stronger effect = lower value 0.995 | locus YDR101C, strain arx1, stronger effect = lower value 1.02 | locus YDR137W, strain rgp1, stronger effect = lower value 0.911 | locus YDR150W, strain NUM1, stronger effect = lower value 1 | locus YDR159W, strain sac3, stronger effect = lower value 1.01 | locus YDR162C, strain NBP2, stronger effect = lower value 1.01 | locus YDR195W, strain ref2 0.994 | locus YDR297W, strain sur2, stronger effect = lower value 0.987 | locus YDR318W, strain mcm21, stronger effect = lower value 1.02 | locus YDR334W, strain swr1, stronger effect = lower value 0.989 | locus YDR335W, strain msn5, stronger effect = lower value 0.972 | locus YDR388W, stronger effect = lower value 1.03 | locus YDR392W, strain spt3, stronger effect = lower value 0.992 | locus YDR502C, strain sam2, stronger effect = lower value 1.02 | locus YEL003W, strain gim4, stronger effect = lower value 0.996 | locus YEL037C, strain rad23, stronger effect = lower value 0.988 | locus YEL061C, strain CIN8 (second series), stronger effect = lower value 0.976 | locus YEL061C, strain CIN8, stronger effect = lower value 1 | locus YER015W, strain faa2, stronger effect = lower value 0.996 | locus YER016W, strain bim1, stronger effect = lower value 0.992 | locus YER110C, stronger effect = lower value 1.03 | locus YER111C, strain swi4, stronger effect = lower value 0.987 | locus YER155C, strain BEM2 (second series), stronger effect = lower value 0.906 | locus YER155C, strain BEM2, stronger effect = lower value 1.01 | locus YER167W, strain BCK2, stronger effect = lower value 0.998 | locus YFR010W, strain ubp6, stronger effect = lower value 0.99 | locus YGL078C, strain dbp3, stronger effect = lower value 1.02 | locus YGL086W, strain mad1, stronger effect = lower value 1.01 | locus YGL167C, strain pmr1, stronger effect = lower value 0.992 | locus YGL173C, strain kem1, stronger effect = lower value 0.993 | locus YGL227W, strain vid30, stronger effect = lower value 0.992 | locus YGL240W, strain doc1, stronger effect = lower value 0.975 | locus YGL248W, strain PDE1, stronger effect = lower value 0.982 | locus YGL253W, strain hxk2, stronger effect = lower value 0.996 | locus YGR078C, strain PAC10, stronger effect = lower value 0.939 | locus YGR135W, strain pre9, stronger effect = lower value 1.02 | locus YGR229C, strain SMI1, stronger effect = lower value 0.966 | locus YGR252W, strain gcn5, stronger effect = lower value 0.999 | locus YHR013C, strain ard1, stronger effect = lower value 1.07 | locus YHR027C, strain rpn1, stronger effect = lower value 0.987 | locus YHR030C, strain SLT2, stronger effect = lower value 1.01 and 0.972 | locus YHR079C, strain IRE1 (second series), stronger effect = lower value 1.02 | locus YHR079C, strain IRE1, stronger effect = lower value 0.967 | locus YHR094C, strain hxt1, stronger effect = lower value 1.03 | locus YHR129C, strain ARP1, stronger effect = lower value 1 | locus YHR142W, strain chs7, stronger effect = lower value 1.01 | locus YHR200W, strain rpn10, stronger effect = lower value 1.03 | locus YIL066C, strain RNR3, stronger effect = lower value 0.986 | locus YIL073C, strain SPO22, stronger effect = lower value 1.08 | locus YIL125W, strain kgd1, stronger effect = lower value 1.01 | locus YIR030C, strain dcg1, stronger effect = lower value 1.04 | locus YJL092W, strain hpr5, stronger effect = lower value 0.976 | locus YJL095W, strain BCK1 (second series), stronger effect = lower value 0.979 | locus YJL095W, strain BCK1, stronger effect = lower value 0.983 and 0.961 | locus YJL115W, strain asf1, stronger effect = lower value 0.989 | locus YJL129C, strain trk1, stronger effect = lower value 0.969 | locus YJL134W, strain LCB3, stronger effect = lower value 1.01 | locus YJL154C, strain vps35, stronger effect = lower value 0.984 | locus YJL164C, strain tpk1, stronger effect = lower value 0.996 | locus YJL166W, strain qcr8, stronger effect = lower value 0.976 | locus YJL168C, strain set2, stronger effect = lower value 1.02 | locus YJL187C, strain SWE1 (second series), stronger effect = lower value 0.971 | locus YJR043C, strain POL32, stronger effect = lower value 0.996
